Compound activity (PubChem BioAssay)
uPA generation: qHTS for Inhibitors of Cell Surface uPA Generation; cell surface uPA generation assay, qHTS; Potency, µM (titrated, usually from 38.3 µM), without a hit: at the highest dose activity change, negative = inhibition, usual class: inhibitors; 330,000 tested, 0.31% active; AID 540303, 2011; active = well fitted inhibition curve with a large enough effect; inconclusive = small, poorly fitted or top-dose-only effect; inactive = no such curve, though single readings can be large or run the other way; tested in mouse RAW 264.7 cells; note: potency is the fitted concentration of half-maximal effect; % is set by controls: 0 for no effect and ±100 for the full control effect; nearly all actives have a fitted effect of over 55% in size
GLP1R cytotox: qHTS of GLP-1 Receptor Inverse Agonists: Cytotox Screen | 410,000 tested, 0.13% active | HEK293 cAMP-luciferase reporter cells, luminescence, 24 h | Potency, µM (top dose mostly 38.3 µM), for inactives: at the highest dose activity change, negative = inhibition, most hits filed as inhibitors | AID 624418, 2012;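 note: loss of luciferase light is scored as toxicity; potency is the fitted concentration of half-maximal effect; % is set by controls: 0 for no effect and ±100 for the full control effect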
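Step one: seed cells (200 cells/uL, DMEM with 10% Nu serum, 1% pen-strep). Step two: 12-hour incubation at 37 deg C. Step three: pin 23 nL compound, incubate 24 hr. Step four: add luciferase reagent, read luminescence 12 min later.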
GLP-1R inv ag: qHTS of GLP-1 Receptor Inverse Agonists (Inhibition Mode); HEK293 GLP-1R CRE-luciferase, luminescence, 24 h; GLP-1R form is constitutively active; Potency, µM (highest dose often 38.3 µM), for inactives: at the highest dose activity change, negative = inhibition, usual class: inhibitors; 410,000 tested, 1.6% active; AID 624417, 2012; note: potency is the fitted concentration of half-maximal effect; % is set by controls: 0 for no effect and ±100 for the full control effect; nearly all actives have a fitted effect of over 55% in size
Target sequence (P43220 whole entry, looked up): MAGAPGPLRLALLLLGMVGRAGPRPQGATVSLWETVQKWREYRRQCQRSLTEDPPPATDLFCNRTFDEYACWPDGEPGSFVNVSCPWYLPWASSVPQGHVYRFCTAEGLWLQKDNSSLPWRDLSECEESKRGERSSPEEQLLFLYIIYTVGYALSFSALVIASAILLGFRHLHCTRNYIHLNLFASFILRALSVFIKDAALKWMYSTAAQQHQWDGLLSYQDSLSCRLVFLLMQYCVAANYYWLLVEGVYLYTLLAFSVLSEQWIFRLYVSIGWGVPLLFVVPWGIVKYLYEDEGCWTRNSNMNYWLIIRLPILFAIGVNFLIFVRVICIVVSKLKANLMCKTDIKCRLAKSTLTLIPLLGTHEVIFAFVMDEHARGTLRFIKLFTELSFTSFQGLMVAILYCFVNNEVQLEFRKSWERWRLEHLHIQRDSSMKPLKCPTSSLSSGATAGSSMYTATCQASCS
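Cells are plated, allowed 12 hours at 37 deg C, then treated with compounds for 24 hr before luciferase detection reagent is added and luminescence is read after 12 min at room temperature. The HEK293 line carries constitutively active GLP-1R with a cAMP-responsive reporter.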
GLP-1R agonist: qHTS of GLP-1 Receptor Agonists. Glucagon-like peptide 1 receptor (Homo sapiens), P43220. HEK293 GLP-1R CRE-luciferase, luminescence, 4-6 h; cells express a hypersensitive GLP-1R form. Potency, µM (highest dose often 45.6 µM), inactives show top-dose activation, actives largely listed as activators. 380,000 tested, 0.007% active. AID 624172, 2012; note: potency is the fitted concentration of half-maximal effect; % of control where 0% means no effect
CCT chaperon mod: High-Throughput Screening for Modulators of Cytosolic Chaperonin Activity; activity change, % (concentration not given with the values), hits read low; 360,000 tested, 0.3% active; purified chaperonin ATPase assay, HTRF ADP detection, 30 min; in the data active = activity change below about -30%; note: % is set by controls: 0 for no effect and ±100 for the full control effect
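Enzyme 40 or 20 nM (batch-dependent) in Tris pH 7.4/KCl/MgCl2/DTT; cpd 76 uM single point; ATP 10 uM; 30 min 37 °C; Transcreener ADP HTRF detection, 30 min RT; ratio 665/615.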
MmCpn inh: Inhibitors of TCP-1 ring complex (TRiC) of Methanococcus maripaludis (MmCpn): qHTS; 330,000 tested, 0.031% active; Potency, µM (titrated, usually from 76.9 µM), for inactives: at the highest dose activity, negative = inhibition, usual class: inhibitors; AID 504842, 2011; Chaperonin Mm-Cpn (Methanococcus maripaludis); purified Mm-Cpn ATPase, ADP Transcreener TR-FRET; note: potency is the fitted concentration of half-maximal effect; % is set by controls: 0 for no effect and ±100 for the full control effect; nearly all actives have a fitted effect of over 80% in size
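Quantitative HTS used 25 nM Mm-CPN and 10 uM ATP in magnesium/KCl Tris buffer, pH 7.4, with 1 mM DTT. Hydrolysis ran 30 min at 37°C; ADP was read by HTRF.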
The depositor's hits bear a star. An excerpt weighted towards active compounds, which were near 2.2% of everything screened. Unless noted, calls come from the whole dose curve; as a rule, active = well fitted curve in the direction sought with a large enough effect; inconclusive = small, poorly fitted or top-dose-only effect, or another doubt; inactive = no such curve, though single readings can be large; an effect the other way counts as inactive or inconclusive.

Cc1ccc(-n2nc(CO)c(C(=O)NCCC(C)C)n2)cc1C was read as GLP1R cytotox 1.6% and GLP-1R inv ag -3.6%.
`Cc1ccc(NC(=O)CN2C(=O)NC(C)(c3ccccc3)C2=O)c(C)c1` (centres undefined) gave uPA generation -0.4%, GLP1R cytotox 4.8%, GLP-1R inv ag -11.3%, GLP-1R agonist 8.2%, CCT chaperon mod -60.0* and MmCpn inh 0.3%.
For COc1cccc(-n2cc(C(=O)Nc3cc(OC)c(OC)c(OC)c3)c3ccccc3c2=O)c1 the results were GLP1R cytotox -13.7% and GLP-1R inv ag 2.6%.
Cc1nc2c(-c3ccc(F)cc3)c(C)nn2c(C)c1CCC(=O)NC(C)CCc1ccco1 (centres undefined) was read as uPA generation inconclusive, GLP1R cytotox 13.8%, GLP-1R inv ag 7.08µM*, GLP-1R agonist -1.4%, CCT chaperon mod 0.4 and MmCpn inh inconclusive.
Screening O=C(OCc1c(F)cccc1Cl)c1cnccn1 returned uPA generation 3.7%, GLP1R cytotox 11.9%, GLP-1R inv ag 2.2%, GLP-1R agonist -3.6%, CCT chaperon mod -40.4* and MmCpn inh 0.8%.
`Cc1ccc(NS(=O)(=O)c2ccc3c(c2)N(C)C(=O)CC(=O)N3C)cc1Cl` gave GLP1R cytotox 11.0% and GLP-1R inv ag 4.0%.
`CCN1/C(=C/c2ccc3ccccc3[n+]2CC)C=Cc2ccccc21` gave uPA generation -16.6%, GLP1R cytotox 4.47µM*, GLP-1R inv ag inconclusive, GLP-1R agonist -34.7%, CCT chaperon mod -6.3 and MmCpn inh -1.3%.
CCN(CC)c1ccc(NC(=O)Cn2nc(C)n3cccc3c2=O)c(C)c1 was read as GLP1R cytotox -5.1% and GLP-1R inv ag -1.3%.
`COc1ccc(CCNC(=O)c2nc(SCc3ccccc3F)ncc2Cl)cc1OC` gave GLP1R cytotox -12.4% and GLP-1R inv ag inconclusive.
`CCCCC1C2=C(CC(C)(C)CC2=O)OC2=C1C(=O)CC(C)(C)C2` gave uPA generation -7.6%, GLP1R cytotox -7.3%, GLP-1R inv ag 8.91µM*, GLP-1R agonist 4.1%, CCT chaperon mod -2.4 and MmCpn inh -0.4%.
Screening COc1ccc(N(CC(=O)NCC2CCCO2)S(=O)(=O)c2c(C)noc2C)cc1 (centres undefined) returned GLP1R cytotox 4.6%, GLP-1R inv ag 1.8%, GLP-1R agonist -10.8%, CCT chaperon mod -65.0* and MmCpn inh 1.4%.
For CN1C[C@H]2c3ccccc3Oc3ccc(Cl)cc3[C@@H]2C1 the results were GLP-1R agonist 12.7%.
`Cc1cccc(CCN2C(N(C)C)=NC[C@@H]2Cc2ccccc2)c1` gave uPA generation 10µM*, GLP1R cytotox -2.5%, GLP-1R inv ag -4.4%, GLP-1R agonist -2.5%, CCT chaperon mod -0.6 and MmCpn inh -0.2%.
`COc1cccc(-c2nc3ccccc3s2)c1` gave uPA generation -6.1%, GLP1R cytotox -0.3%, GLP-1R inv ag inconclusive, GLP-1R agonist 1.8%, CCT chaperon mod -0.6 and MmCpn inh -3.0%.
CCOC(=O)N1CCN(Cc2nc3cc(NC(=O)c4ccco4)ccc3n2C)CC1 was read as uPA generation -6.9%, GLP1R cytotox -13.2%, GLP-1R inv ag 18.6%, GLP-1R agonist 8.4%, CCT chaperon mod -57.8* and MmCpn inh -1.5%.
